Test results published in paper PMC11006913.
Changes are numbered by the printed parent chain.

How the values were obtained:
Assay in all cases: PBM; 200 nM protein, PBS
Conditions in all cases: dsDNA, one strand shown
VENTX [1] = biological target: T1, VENTX (Homo sapiens, UniProt O95231 78-163, R121Q)
T1 sequence: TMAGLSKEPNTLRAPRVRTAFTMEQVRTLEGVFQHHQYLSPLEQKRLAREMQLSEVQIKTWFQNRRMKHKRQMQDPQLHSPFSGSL

VENTX [2] = biological target: T2, VENTX (Homo sapiens, UniProt O95231 78-163)
T2 sequence: T1 sequence with Q44R

PAX4 [3] = biological target: T3, PAX4 (Homo sapiens, UniProt O43316 9-242, R200K)
T3 sequence: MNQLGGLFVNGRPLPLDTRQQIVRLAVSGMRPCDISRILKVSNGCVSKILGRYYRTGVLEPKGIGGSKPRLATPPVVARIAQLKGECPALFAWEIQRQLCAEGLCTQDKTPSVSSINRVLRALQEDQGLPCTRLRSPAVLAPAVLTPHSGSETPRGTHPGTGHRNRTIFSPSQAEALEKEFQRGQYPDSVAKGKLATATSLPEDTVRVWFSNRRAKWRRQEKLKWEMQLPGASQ

PAX4 [4] = biological target: T4, PAX4 (Homo sapiens, UniProt O43316 9-242)
T4 sequence: T3 sequence with K192R

MSX2 = MSX2 (Homo sapiens, UniProt P35548 130-214, R199I)
PAX4 [5] = biological target: T5, PAX4 (Homo sapiens, UniProt O43316 9-242, R200Q)
T5 sequence: T3 sequence with K192Q

PAX4 [6] = biological target: T6, PAX4 (Homo sapiens, UniProt O43316 9-242, F177V)
T6 sequence: T3 sequence with F169V, K192R

PAX4 [7] = biological target: T7, PAX4 (Homo sapiens, UniProt O43316 9-242, F177Y)
T7 sequence: T3 sequence with F169Y, K192R

PAX4 [8] = biological target: T8, PAX4 (Homo sapiens, UniProt O43316 9-242, R227W)
T8 sequence: T3 sequence with K192R, R219W

VENTX [9] = biological target: T9, VENTX (Homo sapiens, UniProt O95231 78-163, Y115F)
T9 sequence: T1 sequence with Y38F, Q44R

NKX2-6 = biological target: T10, NKX2-6 (Homo sapiens, UniProt A6NCS4 118-204, R150C)
T10 sequence: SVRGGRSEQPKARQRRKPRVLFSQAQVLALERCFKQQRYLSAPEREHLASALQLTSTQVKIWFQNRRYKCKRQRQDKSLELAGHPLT

HOXC10 [10] = biological target: HOXC10 (Homo sapiens, UniProt Q9NYD6 254-340)
HOXB6 [11] = biological target: HOXB6 (Homo sapiens, UniProt P17509 132-218, K202E)
HOXA2 [12] = biological target: HOXA2 (Homo sapiens, UniProt O43364 129-215, R185T)
PITX2 = PITX2 (Homo sapiens, UniProt Q99697 72-157)
HOXA2 [13] = biological target: HOXA2 (Homo sapiens, UniProt O43364 129-215, R185K)
HOXC10 [14] = biological target: HOXC10 (Homo sapiens, UniProt Q9NYD6 254-340, K271E)
HOXA2 [15] = biological target: HOXA2 (Homo sapiens, UniProt O43364 129-215, Y150S)
HOXA2 [16] = biological target: HOXA2 (Homo sapiens, UniProt O43364 129-215)
HOXB6 [17] = biological target: HOXB6 (Homo sapiens, UniProt P17509 132-218)
HOXA7 [18] = biological target: HOXA7 (Homo sapiens, UniProt P31268 116-202)
ALX1 [19] = biological target: ALX1 (Homo sapiens, UniProt Q15699 118-204, L144V)
ALX3 [20] = biological target: ALX3 (Homo sapiens, UniProt O95076 139-225, N203Q)
ALX1 [21] = biological target: ALX1 (Homo sapiens, UniProt Q15699 118-204, L144R)
ALX3 [22] = biological target: ALX3 (Homo sapiens, UniProt O95076 139-225)
ALX3 [23] = biological target: ALX3 (Homo sapiens, UniProt O95076 139-225, L168Q)
ALX3 [24] = biological target: ALX3 (Homo sapiens, UniProt O95076 139-225, L168V)
HOXA7 [25] = biological target: HOXA7 (Homo sapiens, UniProt P31268 116-202, W177C)
NKX3-2 [26] = biological target: NKX3-2 (Homo sapiens, UniProt P78367 192-278, P234S)
ALX1 [27] = biological target: ALX1 (Homo sapiens, UniProt Q15699 118-204)
ALX3 [28] = biological target: ALX3 (Homo sapiens, UniProt O95076 139-225, N203S)
NKX3-2 [29] = biological target: NKX3-2 (Homo sapiens, UniProt P78367 192-278)
Chain of NKX3-2 (Homo sapiens, UniProt P78367 192-278) (P78367 192-278): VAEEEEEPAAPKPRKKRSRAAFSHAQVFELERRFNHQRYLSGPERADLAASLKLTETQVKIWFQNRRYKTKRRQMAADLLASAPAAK

Chain of HOXA2 (Homo sapiens, UniProt O43364 129-215, R185K) (O43364 129-215 R185K): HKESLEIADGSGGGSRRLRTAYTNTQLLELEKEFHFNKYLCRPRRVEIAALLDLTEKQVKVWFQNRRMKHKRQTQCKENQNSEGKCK
Chain of HOXA2 (Homo sapiens, UniProt O43364 129-215) (O43364 129-215): as the sequence (O43364 129-215 R185K) above, with K57R counted along it
Chain of HOXA2 (Homo sapiens, UniProt O43364 129-215, Y150S) (O43364 129-215 Y150S): as the sequence (O43364 129-215 R185K) above, with Y22S, K57R counted along it
Chain of HOXA2 (Homo sapiens, UniProt O43364 129-215, R185T) (O43364 129-215 R185T): as the sequence (O43364 129-215 R185K) above, with K57T counted along it
Chain of HOXB6 (Homo sapiens, UniProt P17509 132-218, K202E) (P17509 132-218 K202E): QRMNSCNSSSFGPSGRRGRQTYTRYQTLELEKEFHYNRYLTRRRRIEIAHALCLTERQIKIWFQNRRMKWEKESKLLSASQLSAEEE
Chain of ALX3 (Homo sapiens, UniProt O95076 139-225, L168V) (O95076 139-225 L168V): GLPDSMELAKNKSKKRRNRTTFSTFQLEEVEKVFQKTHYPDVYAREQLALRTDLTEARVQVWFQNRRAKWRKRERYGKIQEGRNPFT
Chain of ALX3 (Homo sapiens, UniProt O95076 139-225, N203S) (O95076 139-225 N203S): as the sequence (O95076 139-225 L168V) above, with V30L, N65S counted along it
Chain of ALX3 (Homo sapiens, UniProt O95076 139-225, L168Q) (O95076 139-225 L168Q): as the sequence (O95076 139-225 L168V) above, with V30Q counted along it
Chain of HOXC10 (Homo sapiens, UniProt Q9NYD6 254-340) (Q9NYD6 254-340): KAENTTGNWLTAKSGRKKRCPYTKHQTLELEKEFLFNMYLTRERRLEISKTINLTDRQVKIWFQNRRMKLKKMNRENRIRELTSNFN
Chain of HOXC10 (Homo sapiens, UniProt Q9NYD6 254-340, K271E) (Q9NYD6 254-340 K271E): as the sequence (Q9NYD6 254-340) above, with K18E counted along it
Chain of ALX3 (Homo sapiens, UniProt O95076 139-225) (O95076 139-225): as the sequence (O95076 139-225 L168V) above, with V30L counted along it
Chain of NKX3-2 (Homo sapiens, UniProt P78367 192-278, P234S) (P78367 192-278 P234S): as the sequence (P78367 192-278) above, with P43S counted along it
Chain of ALX1 (Homo sapiens, UniProt Q15699 118-204, L144R) (Q15699 118-204 L144R): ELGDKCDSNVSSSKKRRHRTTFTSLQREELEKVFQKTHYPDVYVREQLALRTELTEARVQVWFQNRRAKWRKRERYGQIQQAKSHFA
Chain of ALX1 (Homo sapiens, UniProt Q15699 118-204, L144V) (Q15699 118-204 L144V): as the sequence (Q15699 118-204 L144R) above, with R27V counted along it
Chain of ALX3 (Homo sapiens, UniProt O95076 139-225, N203Q) (O95076 139-225 N203Q): as the sequence (O95076 139-225 L168V) above, with V30L, N65Q counted along it
Chain of HOXA7 (Homo sapiens, UniProt P31268 116-202) (P31268 116-202): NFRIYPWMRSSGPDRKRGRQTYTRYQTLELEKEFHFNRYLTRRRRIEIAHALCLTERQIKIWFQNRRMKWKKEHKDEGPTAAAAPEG
Chain of HOXA7 (Homo sapiens, UniProt P31268 116-202, W177C) (P31268 116-202 W177C): as the sequence (P31268 116-202) above, with W62C counted along it
Chain of MSX2 (P35548 130-214 R199I): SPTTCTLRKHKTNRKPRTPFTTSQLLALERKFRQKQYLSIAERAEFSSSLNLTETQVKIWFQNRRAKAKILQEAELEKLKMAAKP
Chain of ALX1 (Homo sapiens, UniProt Q15699 118-204) (Q15699 118-204): as the sequence (Q15699 118-204 L144R) above, with R27L counted along it
Chain of HOXB6 (Homo sapiens, UniProt P17509 132-218) (P17509 132-218): as the sequence (P17509 132-218 K202E) above, with E71K counted along it

## ACCAATCA
VENTX [1]
  binding signal: 9.98 upbm affinity estimate (log intensity, higher = more binding, comparable within an allelic series)
VENTX [2]
  binding signal: 10.7 upbm affinity estimate (log intensity, higher = more binding, comparable within an allelic series)
PAX4 [3]
  binding signal: 10.5 upbm affinity estimate (log intensity, higher = more binding, comparable within an allelic series)
PAX4 [4]
  binding signal: 10.6 upbm affinity estimate (log intensity, higher = more binding, comparable within an allelic series)
MSX2
  binding signal: 10.9 upbm affinity estimate (log intensity, higher = more binding, comparable within an allelic series)
PAX4 [5]
  binding signal: 10.7 upbm affinity estimate (log intensity, higher = more binding, comparable within an allelic series)
PAX4 [6]
  binding signal: 9.96 upbm affinity estimate (log intensity, higher = more binding, comparable within an allelic series)
PAX4 [7]
  binding signal: 10.1 upbm affinity estimate (log intensity, higher = more binding, comparable within an allelic series)
PAX4 [8]
  binding signal: 10 upbm affinity estimate (log intensity, higher = more binding, comparable within an allelic series)

## CCGGGTGC
VENTX [1]
  binding signal: 8.11 upbm affinity estimate (log intensity, higher = more binding, comparable within an allelic series)
VENTX [2]
  binding signal: 8.38 upbm affinity estimate (log intensity, higher = more binding, comparable within an allelic series)
VENTX [9]
  binding signal: 8.21 upbm affinity estimate (log intensity, higher = more binding, comparable within an allelic series)

## CGGCCCCA
VENTX [1]
  binding signal: 8.18 upbm affinity estimate (log intensity, higher = more binding, comparable within an allelic series)
VENTX [2]
  binding signal: 8.34 upbm affinity estimate (log intensity, higher = more binding, comparable within an allelic series)
PAX4 [3]
  binding signal: 9.24 upbm affinity estimate (log intensity, higher = more binding, comparable within an allelic series)
VENTX [9]
  binding signal: 8.08 upbm affinity estimate (log intensity, higher = more binding, comparable within an allelic series)
PAX4 [4]
  binding signal: 9.19 upbm affinity estimate (log intensity, higher = more binding, comparable within an allelic series)
NKX2-6
  binding signal: 9.36 upbm affinity estimate (log intensity, higher = more binding, comparable within an allelic series)
PAX4 [5]
  binding signal: 9.28 upbm affinity estimate (log intensity, higher = more binding, comparable within an allelic series)
PAX4 [6]
  binding signal: 9.21 upbm affinity estimate (log intensity, higher = more binding, comparable within an allelic series)
PAX4 [7]
  binding signal: 9.24 upbm affinity estimate (log intensity, higher = more binding, comparable within an allelic series)
PAX4 [8]
  binding signal: 9.25 upbm affinity estimate (log intensity, higher = more binding, comparable within an allelic series)

## AGGGGGCG
VENTX [1]
  binding signal: 8.25 upbm affinity estimate (log intensity, higher = more binding, comparable within an allelic series)
VENTX [2]
  binding signal: 8.25 upbm affinity estimate (log intensity, higher = more binding, comparable within an allelic series)
HOXC10 [10]
  binding signal: 10 upbm affinity estimate (log intensity, higher = more binding, comparable within an allelic series)
VENTX [9]
  binding signal: 8.23 upbm affinity estimate (log intensity, higher = more binding, comparable within an allelic series)
HOXB6 [11]
  binding signal: 9 upbm affinity estimate (log intensity, higher = more binding, comparable within an allelic series)
HOXA2 [12]
  binding signal: 7.3 upbm affinity estimate (log intensity, higher = more binding, comparable within an allelic series)
PITX2
  binding signal: 8.12 upbm affinity estimate (log intensity, higher = more binding, comparable within an allelic series)
HOXA2 [13]
  binding signal: 10.2 upbm affinity estimate (log intensity, higher = more binding, comparable within an allelic series)
HOXC10 [14]
  binding signal: 9.95 upbm affinity estimate (log intensity, higher = more binding, comparable within an allelic series)
HOXA2 [15]
  binding signal: 10.3 upbm affinity estimate (log intensity, higher = more binding, comparable within an allelic series)
HOXA2 [16]
  binding signal: 7.28 upbm affinity estimate (log intensity, higher = more binding, comparable within an allelic series)
HOXB6 [17]
  binding signal: 8.93 upbm affinity estimate (log intensity, higher = more binding, comparable within an allelic series)

## CGGCCCCC
VENTX [1]
  binding signal: 8.06 upbm affinity estimate (log intensity, higher = more binding, comparable within an allelic series)
VENTX [2]
  binding signal: 8.05 upbm affinity estimate (log intensity, higher = more binding, comparable within an allelic series)
HOXA7 [18]
  binding signal: 8.26 upbm affinity estimate (log intensity, higher = more binding, comparable within an allelic series)
VENTX [9]
  binding signal: 8.12 upbm affinity estimate (log intensity, higher = more binding, comparable within an allelic series)
HOXA2 [12]
  binding signal: 7.13 upbm affinity estimate (log intensity, higher = more binding, comparable within an allelic series)
ALX1 [19]
  binding signal: 6.51 upbm affinity estimate (log intensity, higher = more binding, comparable within an allelic series)
ALX3 [20]
  binding signal: 7.78 upbm affinity estimate (log intensity, higher = more binding, comparable within an allelic series)
PITX2
  binding signal: 7.78 upbm affinity estimate (log intensity, higher = more binding, comparable within an allelic series)
HOXA2 [13]
  binding signal: 9.86 upbm affinity estimate (log intensity, higher = more binding, comparable within an allelic series)
ALX1 [21]
  binding signal: 6.5 upbm affinity estimate (log intensity, higher = more binding, comparable within an allelic series)
ALX3 [22]
  binding signal: 7.73 upbm affinity estimate (log intensity, higher = more binding, comparable within an allelic series)
ALX3 [23]
  binding signal: 7.68 upbm affinity estimate (log intensity, higher = more binding, comparable within an allelic series)
ALX3 [24]
  binding signal: 7.67 upbm affinity estimate (log intensity, higher = more binding, comparable within an allelic series)
HOXA2 [15]
  binding signal: 10.3 upbm affinity estimate (log intensity, higher = more binding, comparable within an allelic series)
HOXA7 [25]
  binding signal: 8.35 upbm affinity estimate (log intensity, higher = more binding, comparable within an allelic series)
NKX3-2 [26]
  binding signal: 10.4 upbm affinity estimate (log intensity, higher = more binding, comparable within an allelic series)
ALX1 [27]
  binding signal: 6.49 upbm affinity estimate (log intensity, higher = more binding, comparable within an allelic series)
ALX3 [28]
  binding signal: 7.76 upbm affinity estimate (log intensity, higher = more binding, comparable within an allelic series)
HOXA2 [16]
  binding signal: 7.15 upbm affinity estimate (log intensity, higher = more binding, comparable within an allelic series)
NKX3-2 [29]
  binding signal: 10.4 upbm affinity estimate (log intensity, higher = more binding, comparable within an allelic series)
